Laboratory results as given in the supplement of paper PMC6555819.

Legend:
Assay in all cases: PBM binding z-score (relative to random genomic background probes); higher = stronger binding; sequences stand for … in GC…GCGATTGACAGCGTAGAATGAAGG
[1] = tested on: FXR:RXRa (NR concentration 270 nM, RXRa partner concentration 90 nM)
Procedure, shortened: (§1)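 Binding buffer was PBS pH 7.4 with 2% milk, 0.02% Triton X-100, 1 mM DTT, 0.2 mg/mL BSA and 0.4 mg/ml salmon testes DNA. In it, ligand-free nuclear receptor dimers were incubated 1 h on custom Agilent 4×180K protein-binding microarrays carrying double-stranded probes. Antibodies against each partner (one per run) detected binding, and z-scores were calculated against random background probes after regression normalization of scanned fluorescence.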

[2] = tested on: LXRa:RXRa (NR concentration 270 nM, RXRa partner concentration 90 nM)
Procedure, shortened: as §1

[3] = tested on: LXRa homodimer (NR concentration 270 nM)
Procedure, shortened: as §1

[4] = tested on: LXRb:RXRa (NR concentration 270 nM, RXRa partner concentration 90 nM)
Procedure, shortened: as §1

[5] = tested on: LXRb homodimer (NR concentration 270 nM)
Procedure, shortened: as §1

[6] = tested on: PPARg:RXRa (NR concentration 180 nM, RXRa partner concentration 90 nM)
Procedure, shortened: as §1

[7] = tested on: PPARg:RXRa 270nM:90nM, anti-RXR (NR concentration 270 nM, RXRa partner concentration 90 nM)
Procedure, shortened: as §1

[8] = tested on: PPARg:RXRa 30nM:10nM, anti-RXR (NR concentration 30 nM, RXRa partner concentration 10 nM)
Procedure, shortened: as §1

[9] = tested on: PPARg:RXRa 90nM:30nM, anti-RXR (NR concentration 90 nM, RXRa partner concentration 30 nM)
Procedure, shortened: as §1

Row | Sequence | PBM binding z-score [1] | PBM binding z-score [2] | PBM binding z-score [3] | PBM binding z-score [4] | PBM binding z-score [5] | PBM binding z-score [6] | PBM binding z-score [7] | PBM binding z-score [8] | PBM binding z-score [9]
1 | CATACTAGGTCAAAGGTCAAAGTCGAGCCAACCA | 8.57 | 7.39 | 7.06 | 7.48 | 3.69 | 13.2 | 10.9 | 12.6 | 12.5
2 | AGAATGAGGTTACCAGAGATCAGGGAAACGCTTG | 2.17 | 6.18 | -0.181 | 3.62 | -0.177 | 2.77 | 2.74 | 0.897 | 1.85
3 | TCATATAGGTAATAGGTGAAAGTCGGTGTGGTAA | 1.15 | 1.11 | 0.316 | 1.18 | 0.0131 | 6.6 | 6.84 | 6.19 | 7.27
4 | ACCAGCAGGCCAAGGGTCACTCAAGATTAGTCCG | 2.48 | 2.71 | -0.066 | 2.55 | -0.909 | 6.25 | 6.19 | 4.57 | 5.83
5 | TCTCGGAGGACACGAAAAGTCAGAGCTCGACATC | 0.557 | 0.0964 | -0.301 | -0.0523 | -0.795 | 0.122 | 1.13 | 2.15 | 1.59
6 | AGATTGAGGTTACCAAAGATCAGGGAAACGCTTG | 2.33 | 6.22 | 0.108 | 3.17 | -0.201 | 2.04 | 2.22 | 0.623 | 1.49
7 | ATATGTAGGTTCCATCCGGGTCATTCAGGCTATG | 1.31 | 1.3 | 0.192 | 1.88 | 0.514 | 2.33 | 2.26 | 0.557 | 1.74
8 | TAGCCTAGGTCATTGTGCCAGTATAGTACGCATC | 4.04 | 3.2 | 1.08 | 2.51 | 0.948 | 2.89 | 2.79 | 0.475 | 2.19
9 | AGTCAAAGTTCAGGACGAGGTAATGTAAAGCACG | 4.1 | 3.43 | 1.28 | 1.77 | 0.372 | 4.31 | 4.68 | 2.03 | 4.01
10 | GATACGGGGTCAGCTAGAGGCCAGAGTATGGAAA | 7.6 | 5.46 | -0.127 | 5.17 | 0.715 | 7.74 | 7.16 | 3.25 | 5.78
11 | CAAACTAGGTCACGAAAGGTCAAATTCGAATGAC | 7.71 | 8.3 | 8.38 | 7.56 | 3.75 | 10.6 | 8.52 | 7.21 | 8.47
12 | CAAACTAGGTCAAAGGTCAAAGCCGAGCCAACCA | 8.47 | 7.19 | 5.21 | 7.3 | 2.55 | 13.1 | 11.3 | 13.6 | 13
13 | CCTGCTAGGTCATGGTCAGGTAATCTACAGTATG | 3.64 | 2.62 | 0.355 | 1.7 | -0.354 | 2.37 | 2.82 | 0.671 | 1.75
14 | GGAACGAGCGCAAAGTTGATAGCATCTGTCGACG | -0.856 | -0.827 | -0.68 | -1.1 | -1.22 | 1.51 | 3.31 | 0.951 | 2.9
15 | CCTACTGGGCCAATGTCATTGATCAGTCAAAGCA | -0.931 | -0.71 | -0.956 | -0.421 | -0.826 | 0.865 | 0.774 | -0.129 | 0.12
16 | CATCCAAGGTCAAAGGTCAGTGAAGAGATGACGG | 8.63 | 7.28 | 5.11 | 7.03 | 3.15 | 11.1 | 9.75 | 8.73 | 10.8
